High-throughput results deposited in PubChem BioAssay by National Center for Advancing Translational Sciences (NCATS).
CHX counter: counter-screen hit for Shiga toxin inhibitors, cycloheximide; cell reporter, cycloheximide protein synthesis inhibition counterscreen; max response, %; hit rate 12% among 300,000; AID 2314; in the data active = max response mostly above about 13%, no sharp cut-off; inactive = mostly below about 14%; also: read at 38.3 µM for the half of the compounds with a filed dose; 0% is about no effect
Pf growth 48h: P. falciparum growth inhibition at 48 hours (one generation); P. falciparum luciferase growth in erythrocytes, 48 h; Potency, µM (titrated, usually from 28.7 µM), for inactives: at the top dose activity change, negative = inhibition, usual class: inhibitors; hit rate 5.9% among 310,000; also: potency is read from the fitted curve at half-maximal effect; % is scaled to controls: 0 for no effect and ±100 for the full control effect
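A one-generation exposure of luciferase-tagged malaria parasites in RPMI 1640/Albumax erythrocyte culture, 37 C and 5% CO2. Inhibition is inferred from decreased luminescence after adding detection reagent.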
AMA1-RON2 inh: inhibitors of Plasmodium falciparum AMA1-RON2 interaction. hit rate 0.2% among 360,000. Potency, µM (titrated, usually from 58.2 µM), inactives show top-dose activity change, negative = inhibition, actives largely listed as inhibitors. AlphaScreen AMA1-biotinylated RON2 peptide binding;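 also: potency is read from the fitted curve at half-maximal effect; 0% = vehicle wells and -100% = peptide control; nearly all actives have a fitted effect of over 45% in size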
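AMA1 (3D7) with his tag at 25 nM final met compounds first, then biotinylated RON2 peptide at 25 nM; detection used donor plus acceptor beads, 10 µg/mL apiece, read by AlphaScreen after 30 min at room temperature.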
Pf growth 96h: P. falciparum growth inhibition at 96 hour, primary screen for plastid delayed-death inhibitors | Potency, µM (highest dose often 28.7 µM), for the others: at the highest dose activity change, negative = inhibition, hits mostly inhibitors | hit rate 6.9% among 320,000 | P. falciparum luciferase reporter growth, 96 h | AID 504834; also: potency is read from the fitted curve at half-maximal effect; % is scaled to controls: 0 for no effect and ±100 for the full control effect
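Two parasite generations (96 h, 37 C, 5% CO2) of compound exposure in infected erythrocytes (0.05% parasitemia, 2% hematocrit). Luciferase-reporter P. falciparum; decreased luminescence indicates inhibited growth, aimed at apicoplast-acting delayed death.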
HCV inhibitor: HCV inhibition; AID 651820; hit rate 3.4% among 340,000; Huh7.5.1 HCVcc-Cre infection, luciferase reporter, 44 h; Potency, µM (series often up to 41.8 µM), inactives show top-dose activity change, negative = inhibition, most hits filed as inhibitors; also: potency is read from the fitted curve at half-maximal effect; % is scaled to controls: 0 for no effect and ±100 for the full control effect
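Infectious HCV cell culture screen: compound-treated cells (1,000/well, pre-plated 4 h) are infected with HCVcc-Cre at roughly 0.5 moi and grown 44 h. Infection is quantified by luciferase signal after 15 min substrate incubation at room temperature.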
Shiga inhibitor: Shiga toxin inhibition; Vero cells, Shiga toxin protein synthesis inhibition reporter; inhibition, % at 38.7 µM; hit rate 9.2% among 290,000; in the data active = inhibition mostly above about 28%, no sharp cut-off; inactive = mostly below about 43%; also: 0% is about no effect
The depositor's hits bear a star; ? = inconclusive; . = no result given; + = active, no number; [ ] = another dose, or the depositor's remark. An excerpt weighted towards active compounds, which were near 21% of everything screened. Unless noted, calls follow the shape of the dose curve; as a rule, active = well fitted curve in the direction sought with a large enough effect; inconclusive = small, poorly fitted or top-dose-only effect, or another doubt; inactive = no such curve, though single readings can be large; an effect the other way counts as inactive or inconclusive.

SMILES	CHX counter	Pf growth 48h	AMA1-RON2 inh	Pf growth 96h	HCV inhibitor	Shiga inhibitor
O=C(CSc1nc2ccccc2c(=O)[nH]1)Nc1ccc(Br)cc1	7.9	11.0%	-3.8%	1.0%	2.4%	-14.3
COC(=O)[C@]12CCCCC=C1N(Cc1ccco1)C(=O)[C@H](CC(=O)NCc1ccc(C)o1)C2	.	.	11.5%	.	.	.
C[C@@H](C(O)c1ccccc1)N(C)C(=O)CCc1ccccc1 (some centres not stated)	-2.4	-11.0%	5.1%	16.4%	2.8%	-7.7
Cc1ccc(-c2cc(C(=O)Nc3cc(C)ccc3C)[nH]n2)c(O)c1	18.3*	?	86.9%	?	-4.9%	30.2*
Cc1ccc(S(=O)(=O)N(C)C)cc1NC(=O)C(C)OC(=O)/C=C/c1cccs1 (configuration not stated)	5.6	104.8%	-3.9%	-11.5%	-2.3%	9.3
CCCCCCn1c(SCC(=O)NC2CCS(=O)(=O)C2)nc2ccccc2c1=O (configuration not stated)	.	.	-3.6%	.	.	.
CCCc1nc2c3ccccc3ccn2c1CC1CCCCC1	.	.	-18.1%	.	.	.
CN(CC(=O)Nc1cccc(F)c1)CC(=O)N1CCc2ccccc21	.	-28.6%	13.4%	-24.1%	6.7%	.
COC(=O)c1nc(-c2ccccc2)oc1N1CCOCC1	-2.7	0.0%	16.9%	31.4%	?	-7.6
CCc1ccc2[nH]c(=O)c(CN(Cc3ccccc3OC)C(=O)Nc3ccccc3OC)cc2c1	-1.4	11.7µM*	-15.8%	.	7.94µM*	-9.9
Cc1cccc(OCCn2c(NC(=O)c3ccco3)nc3ccccc32)c1	26.3*	?	20.7%	31.6%	?	89.2*
COc1ccc(C(=O)N/N=C(\C)CC(=O)Nc2ccc3ccccc3c2)c(OC)c1	13.3*	?	0.1%	?	.	14.9
CCOC(=O)C1(Cc2ccccc2C)CCCN(C(=O)c2cc(CC)nn2C)C1 (configuration not stated)	-1.4	?	8.7%	6.1%	21.9%	14.6
CCCOC(=S)NC(=O)c1sc2ccccc2c1Cl	39.8*	42.6%	28.1%	?	?	63.3*
O=C(NCc1cccc(Cl)c1)c1ccc(-n2cncn2)c2ccoc12	.	.	5.3%	.	.	.
N#C/C(=C\c1c(N2CCOCC2)nc2ccccn2c1=O)S(=O)(=O)c1ccccc1	-3.9	-0.2%	-8.2%	-22.8%	-3.7%	-11.7
CC(C)(CO)NCc1cccc(OCc2ccc(Cl)cc2)c1	14.5	-24.1%	-5.7%[2.32 µM]	?	?	+
CCc1nn(C(C)C(=O)NCc2cccc(Cl)c2)c(=O)c2cc3occc3n12 (configuration not stated)	2.0	3.5%	-12.2%	-20.7%	8.91µM*	17.5
O=C1OC2C(O)COC23OC(O)CCC13O (configuration not stated)	.	.	6.0%	.	.	.
COc1ccc(C2/C=C\CN(C(=O)CC(C)(C)C)CC(=O)N2Cc2ccc(F)cc2)cc1 (configuration not stated)	-2.1	?	3.4%	?	5.01µM*	-10.1
O=C(CN1CCN(C(=O)CN2C(=O)NC3(CCCC3)C2=O)CC1)Nc1cccc(F)c1	.	-7.2%	6.0%	17.5%	1.2%	.
CCCC(O)(c1ccccc1)C(CN1CCOCC1)c1ccccc1 (configuration not stated)	-3.4	.	-3.1%	?	-22.7%	2.3
CCOc1ccc(CCNC(=O)COC(=O)/C=C/c2ccco2)cc1OCC	2.2	8.28µM*	-10.7%	7.38µM*	-1.7%	-10.3
CC(NC(=O)COC(=O)c1ccc(Br)o1)c1ccccc1 (configuration not stated)	.	6.6%	-11.6%	36.7%	-4.9%	.
Cc1cc(C(=O)NNC(=S)Nc2cccc(C(F)(F)F)c2)nn1C	18.2*	18.6%	96.0%	40.7%	0.0%	32.7
SMILES	CHX counter	Pf growth 48h	AMA1-RON2 inh	Pf growth 96h	HCV inhibitor	Shiga inhibitor
Cn1c(=O)c2c(nc(NCCNC(=O)c3ccco3)n2Cc2ccccc2)n(C)c1=O	-4.4	-18.8%	9.4%	-1.3%	?	-4.9
N#CC(C(=O)Nc1cccc(Cl)c1)=C1Nc2ccccc2N1	9.6	14.8%	-4.7%	-11.5%	?	-28.7
CSc1nsc(SCC(=O)Nc2nc3ccccc3s2)n1	29.7*	4.7%	-12.0%	23.6%	-10.0%	67.4*
O=c1cc2c(c(-c3ccccc3)n1Cc1ccccc1)[C@@H](CCO)NC2	.	.	-12.4%	.	-19.5%	.
CC(C)NC(=O)COc1ccc(S(=O)(=O)N(C)Cc2ccccc2)cc1	-2.8	?	3.8%	9.1%	-27.6%	-5.5
O=C(/C=C/c1ccc(Cl)cc1Cl)NCCSCc1ccccc1	7.6	0.9%	10.7%	-11.7%	?	11.6
CCOC(=O)c1sc(=NC(=O)c2ccc(OC)c(OC)c2)n(C)c1C	37.2	9.4%	-2.2%	10.4%	13.2%	85.5*
O=C(/C=C/c1ccc(Cl)cc1Cl)Nc1ccncc1	50.3*	20.7%	-17.6%	-4.9%	?	95.8*
Cc1ccc([N+](=O)[O-])c2cccnc12	-1.7	14.0%	-24.7%	37.6%	8.7%	-13.1
COc1ccc(NC(=O)c2cc(-c3cccs3)on2)c(OC)c1	-6.7	-2.8%	0.8%	82.1%	-23.2%	7.4
CC(Sc1ccccn1)C(=O)Nc1ccccc1 (configuration not stated)	40.4*	59.7%	-6.5%	?	-2.1%	76.5*
CC(CN1CCN(Cc2ccccc2)CC1)c1ccccc1 (configuration not stated)	-2.3	-28.7%	3.3%	-16.0%	13.9%	.
COc1ccc(OC)c(NC(=O)Cn2c(C)nc3ccccc3c2=O)c1	32.4*	-15.5%	-4.2%	0.6%	-4.3%	81.6*
Cc1cccc(NC(=O)CSCC(=O)NCc2ccco2)c1	-1.3	11.6%	-12.2%	29.5%	16.0%	-4.1
O=C(COc1ccccc1)Nc1ccc2c(c1)nc1n2CCOC1	20.0	78.3%	31.4%	43.2%[5.75 µM]	9.3%	134.1*
CCOC(=S)SCC(=O)Nc1nccs1	3.8	?	-2.3%	6.1%	-0.2%	-8.9
CC(C)Sc1nnc(-c2c[nH]c3ccccc23)n1C	50.2*	.	0.4%	-0.8%	-15.3%	121.4*
Cc1cc(C)c2c(N)c(C(=O)N/N=C/c3cccs3)sc2n1	53.5*	95.7%	-5.1%	43.7%	-2.6%	91.9*
